Compound activity (PubChem)
HCMV antiviral = qHTS Assay for inhibitors of the human cytomegalovirus (HCMV) | HFF cells, HCMV-luciferase reporter, 72 h; hits give low values | activity change, negative = inhibition, % at 57.5 µM | 4.5% of 410,000 active | AID 1259415, 2018; in the data active = activity change below about -60%; inconclusive = no clear call, values can overlap the other calls; inactive = above about -39%
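Compounds were evaluated in HFFs infected with an HCMV luciferase reporter virus (MOI 1 PFU/cell). Luciferase in lysates collected 72 h post infection served as the replication measure.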
FMDV inh = High Throughput Screening for Foot and Mouth Disease Virus Antivirals; FMDV antiviral cell-based qHTS; Potency, µM (doses to about 57.9 µM), for the others: at the top dose activity change, negative = inhibition, hits mostly inhibitors; 1.2% of 410,000 active; AID 1159524, 2015; calls by dose curve; tested in HEK293T cells; note: read-out not given here; potency is the fitted concentration of half-maximal effect; nearly all actives have a fitted effect of over 45% in size
RE007 growth inh = qHTS Assay for Inhibitors of the HIV-1 protein Vpr; S. pombe RE007 Vpr strain, BacTiter-Glo ATP luminescence, 24 h; Potency, µM (series often up to 92.2 µM), inactives show at the top dose activity change, negative = less growth, actives largely listed as inhibitors; 0.21% of 360,000 active; AID 651644, 2012; active = well fitted falling curve with a large enough effect; inconclusive = small, poorly fitted or top-dose-only effect; inactive = no such curve, though single readings can be large or run the other way; note: potency is the fitted concentration of half-maximal effect; nearly all actives have a fitted effect of over 50% in size
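Fission yeast RE007 carrying one integrated HIV-1 vpr copy, seeded at OD 0.01 in PMG+AL medium with 23 nL pinned compound. Grown 24 h at 30 degrees; viability read by BacTiter-Glo luminescence after 5 min.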
Sm TGR inh = qHTS Assay for the Inhibitors of Schistosoma Mansoni Peroxiredoxins. Schistosoma mansoni thioredoxin glutathione reductase (TGR), Q962Y6. purified TGR, DTNB reduction, TNB absorbance 405 nm. Potency, µM (top dose mostly 114 µM), for the others: at the top dose activity change, negative = inhibition, actives largely listed as inhibitors. 3% of 360,000 active. AID 485364, 2010; note: potency is the fitted concentration of half-maximal effect; nearly all actives have a fitted effect of over 60% in size
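TGR 20 nM + NADPH 100 uM (dispensed conc.), cpd preinc 15 min RT; start with NADPH (500 uM addition) then DTNB (15 mM addition). Kinetic TNB absorbance, 405 nm filter. Four-parameter Hill fit across titration.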
Tb PYK inh = qHTS of Trypanosoma Brucei Inhibitors. AID 624173, 2012. Potency, µM (series often up to 76.8 µM), for the others: top-dose activity, negative = inhibition, actives largely listed as inhibitors. 0.12% of 410,000 active. TbPYK enzyme, Kinase-Glo Plus ATP luminescence, 45 min; note: potency is the fitted concentration of half-maximal effect; nearly all actives have a fitted effect of over 50% in size
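In this concentration-response screen, enzyme-free wells defined baseline while DMSO plates tracked drift. Each reaction combined TbPYK, substrate, compound and 130 uM ADP for 45 min at room temperature. Kinase-Glo Plus luminescence gave the signal.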
FBPA Giardia inh = qHTS Assay for Inhibitors of Fructose-1,6-bisphosphate Aldolase from Giardia Lamblia | A8B2U2 | 0.71% of 290,000 active | purified Giardia FBPA | Potency, µM (highest dose often 59.6 µM), inactives show top-dose activity, negative = inhibition, usual class: inhibitors; note: potency is the fitted concentration of half-maximal effect; nearly all actives have a fitted effect of over 55% in size
Target sequence (A8B2U2 whole entry, looked up): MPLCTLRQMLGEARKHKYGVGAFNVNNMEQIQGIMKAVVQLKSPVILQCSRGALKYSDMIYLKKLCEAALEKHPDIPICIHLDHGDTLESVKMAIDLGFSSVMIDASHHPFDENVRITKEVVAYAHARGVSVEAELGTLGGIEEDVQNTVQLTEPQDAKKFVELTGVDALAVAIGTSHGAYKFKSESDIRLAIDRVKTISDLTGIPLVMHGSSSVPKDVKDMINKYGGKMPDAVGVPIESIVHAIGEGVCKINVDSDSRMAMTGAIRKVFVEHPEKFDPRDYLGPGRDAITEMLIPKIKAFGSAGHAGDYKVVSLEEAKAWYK
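40 nM FBPA preincubated 10 min at RT with compound (up to 57.5 uM final), then substrate plus GAPDH/TPI/NAD/arsenate coupling and diaphorase/resazurin added. Fluorescence read after 20 min at RT, 525/598 nm.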
Active calls of the source: *; ? = inconclusive; . = no result shown; + = active, no number; [ ] = another dose, or the depositor's remark. Compounds with a hit are over-represented: about 7.7% of the library has one in this group of screens. Unless noted, calls come from the whole dose curve; as a rule, active = well fitted curve in the direction sought with a large enough effect; inconclusive = small, poorly fitted or top-dose-only effect, or another doubt; inactive = no such curve, though single readings can be large; an effect the other way counts as inactive or inconclusive. % is set by controls: 0 for no effect and ±100 for the full control effect.

SMILES	HCMV antiviral	FMDV inh	RE007 growth inh	Sm TGR inh	Tb PYK inh	FBPA Giardia inh
CNS(=O)(=O)c1ccc2c3c(cccc13)C(=O)N2	-4	39%	2%	-17%	-1%	1%
COc1ccc(-n2c(C)cc(C(=O)CCl)c2C)cc1	-90*	28µM*	-48%	4µM*	-2%	1%
CC(=O)Nc1ccc(-c2ccnc3c2CC(C(=O)NCc2ccccc2)O3)cc1 (centres undefined)	-64*	-20%	-7%[18.4 µM]	.	-2%	.
Cc1nc(NCc2ccc(S(N)(=O)=O)cc2)c2c(C)c(C)sc2n1	-20	?	-6%	6%	7%	4%
COc1ccc(OC)c(-n2c(-c3cc(-c4ccco4)[nH]n3)n[nH]c2=S)c1	6	-1%	8%	11%	3.2µM*	0%
COc1ccc(NC(=O)COc2ccccc2C(N)=O)cc1S(=O)(=O)N1CCCCC1	-24	-13%	11%	.	-3%	.
COc1cc(Cl)c(C)cc1NC(=O)c1cc2c(Cl)nc3ccc(C)cc3c2s1	-1	-18%	.	-10%	7%	.
COc1ccc(NC(=O)COc2ccc(S(=O)(=O)NC3CCCCC3)cc2)c(OC)c1	-6	36%	.	4%	-6%	.
COc1ccccc1N1CCN(Cc2ccc(-c3ccccc3[N+](=O)[O-])o2)CC1	55	-27%	-10%	25µM*	-2%	-26%
CCOc1ccc(-c2cc(C)[n+](CCN3CCOCC3)c(-c3ccc(OCC)cc3)c2)cc1	-82*	?	-5%	6%	3%	-1%
Cc1ccc2[nH]cc(C(=O)CN3CCN(c4ccccn4)CC3)c2c1	33	-13%	3%	-33%	-8%	-5%
O=c1c(S(=O)(=O)c2ccccc2)cn(Cc2ccccc2)c2cc(N3CCCC3)c(F)cc12	4	1%	.	22%	-16%	.
CC(C)CCCCCCNC(=S)Nc1ccc(S(=O)(=O)N2CCOCC2)cc1	-85*	-26%	4%	-13%	-15%	-3%
CCNC(=S)Nc1ccc(Cl)cc1Cl	-65*	3%	11%	45µM*	-13%	-1%
Cc1cc(C)c2[nH]c(=O)c(C(c3nnnn3CC3CCCO3)N3CCCC(C)C3)cc2c1 (centres undefined)	-10	5%	8%	13µM*	-4%	-28%
COc1cccc(C=C2SC(=S)N(Cc3ccco3)C2=O)c1OC	-34	.	.	.	.	.
CC(=O)N1CCN(c2ccc(NC(=O)c3ccc4c(c3)OCCO4)cc2Cl)CC1	-11	?	-2%	36%	2%	?
Cc1ccc(S(=O)(=O)N(C)c2ccccc2)cc1	-24	-9%	-7%	3%	-5%	-13%
CCOC(=O)OCC1OC(c2ccc(C(C)=O)cc2)C=CC1OC(=O)OCC (centres undefined)	.	.	.	.	.	-1%[12.9 µM]
S=c1nc(-c2ccccc2)n(Cc2cccnc2)c2c1CCCC2	.	-6%	-22%	?	-8%	2%
COc1ccc(Cl)cc1NC(=S)Nc1cccnc1	-5	4%	-1%	13µM*	0%	-7%
